# Rows were chosen to be rich in hits. Some 1.1% of all compounds tested hit in one or more screens of this group.
# OPRM1-OPRD1 inv = inverse agonists of human mu-delta opioid receptor heterodimerization. inhibition, % at 9.3 µM. AID 504357. hit rate 0.21% among 340,000. cell-based MOR-DOR heterodimer luminescence, inverse agonism. P35372+P41143; in the data active = inhibition above about 22%, passing the limit was not always enough;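 note: 0% = cells with DMSO and 100% = wells without cells with DMSO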
# OPRM1-OPRD1 ag = OPRM1-OPRD1 heterodimerization agonism; cells, luminescence; activation, % at 9.3 µM; hit rate 0.3% among 340,000; in the data active = activation above about 18%;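 note: 0% = vehicle-treated cells and 100% = reference agonist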
# HTR5A inv ctr = inverse agonist of human HTR5A in OPRM1-OPRD1 counter-screen. P47898. HTR5A cell line, luminescence, inverse agonism. inhibition, % at 9.3 µM. hit rate 0.083% among 340,000; in the data active = inhibition mostly above about 23%, no sharp cut-off; inactive = mostly below about 18%;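 note: 0% = cells with DMSO and 100% = no-cell wells with DMSO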
# Target sequence (P47898 whole entry, looked up): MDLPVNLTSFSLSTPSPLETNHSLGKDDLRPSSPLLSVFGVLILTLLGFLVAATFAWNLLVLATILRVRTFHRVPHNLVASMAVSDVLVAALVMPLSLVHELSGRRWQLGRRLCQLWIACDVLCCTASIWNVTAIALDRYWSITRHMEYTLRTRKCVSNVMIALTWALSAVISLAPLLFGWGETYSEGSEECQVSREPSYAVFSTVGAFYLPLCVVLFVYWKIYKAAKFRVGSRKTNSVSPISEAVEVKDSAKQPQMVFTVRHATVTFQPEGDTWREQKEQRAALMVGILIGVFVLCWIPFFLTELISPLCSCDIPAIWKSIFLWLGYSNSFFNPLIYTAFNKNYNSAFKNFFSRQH
# A1 inh = inhibitors of the anti-apoptotic protein A1, read as caspase activation; hit rate 0.066% among 330,000; MEF A1-2A-BIM cells, Caspase-Glo 3/7 luminescence, 3 h; percent of clofoctol response, vehicle zero; caspase activation, % (concentration not given with the values); AID 2462;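 active = over half of replicate activation scores above 10%, or exactly half above 10 with the replicate mean above 10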
# HTR5A ag ctr = counter-screen for OPRM1-OPRD1 agonists: human HTR5A agonism; P47898; HTR5A agonist assay, luminescence, cell-based; activation, % at 9.3 µM; hit rate 0.61% among 340,000; AID 504692; in the data active = activation mostly above about 9.5%, no sharp cut-off; inactive = mostly below about 7.6%;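 note: 0% = cells with vehicle only and 100% = reference agonist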
# * marks the source's active call; other numbers are inactive results; / = no result shown.
SMILES,OPRM1-OPRD1 inv,OPRM1-OPRD1 ag,HTR5A inv ctr,A1 inh,HTR5A ag ctr
Cc1cccc(-c2onc3ccc(C4(C)OCCO4)cc23)c1,-28,5,6,1,-1
COc1cccc(C=NNc2nc3ccccc3s2)c1OC,-30,6,-40,/,9.7*
CCOC(=O)/C=C1/SCC(=O)N1CC(=O)NC12CC3CC(CC(C3)C1)C2,18,-3,-41,/,10*
CCN1C(N(C)CCc2c[nH]c3ccccc23)=N[C@@H](c2cccc(C(F)(F)F)c2)C(C(=O)OC)=C1C,-19,3,-66,1,22*
Cc1ccc(-c2nnn(CC(=O)N(CC3CCCO3)C(C(=O)NC3CCCC3)c3ccc(F)cc3)n2)o1 (centres undefined),7,-1,25,1,-2
Cc1cc(C(=O)c2ccccc2)cc(C)c1O,14,-3,16,/,-4
NC(=O)CN1CCN(c2cccc(Cl)c2)CC1,10,-2,0,1,14*
O=[N+]([O-])c1cc(C(F)(F)F)ccc1NCCNC(=S)Nc1ccc(Cl)cc1,4,-1,-12,-1,-3
CCOC(=O)C(C)Oc1cccc2c(=O)n(CC(=O)NCc3ccc4c(c3)OCO4)ccc12 (centres undefined),6,-1,-19,0,12*
CCCCOc1ccc(CSCCNC(=S)Nc2ccccc2)cc1,-12,2,-13,-1,14*
Nc1nccc(-c2ccc(-n3cccc3)cc2)n1,4,-1,6,-3,-2
NS(=O)(=O)c1ccc(CCNC(=O)c2ccc(OCC3CCCO3)cc2)cc1 (centres undefined),4,-1,9,0,1
OC(COC(c1ccccc1)c1ccccc1)CN1CCN(c2cccc(Cl)c2)CC1 (centres undefined),-1,0,-23,0,9
Cc1cc(C)c(C)c(OCCN2CC(C)OC(C)C2)c1 (centres undefined),5,-1,-13,1,0
C=CCSc1nnc(NC(=O)CSc2nc(CCC)cc(=O)[nH]2)s1,9,-2,6,-1,3
CCOC(=O)c1[nH]c(C)c(C(=O)Nc2ccc(F)cc2)c1C,16,-3,10,0,-4
CC[C@]12c3[nH]c4cc(-c5ccco5)ccc4c3CCN1C(=O)[C@@H](CC(=O)NC(C)(C)C)C[C@@H]2C(=O)N1CCN(C(=O)c2ccco2)CC1,6,-1,3,/,-1
O=C(NNC(=O)c1cc(Cl)ccc1O)c1ccc(NS(=O)(=O)c2cccs2)cc1,29,-6,-11,0,-2
CCn1c(O)c(/C=C2\C=NN=C2c2ccccc2)sc1=S,-11,2,32,1,-1
CC1(c2ccc3noc(-c4cccc(F)c4)c3c2)OCCO1,-61,13,-26,0,11*
CCC(Cc1ccccc1)NC(=O)c1cc(S(=O)(=O)N2CCCCC2)c[nH]1 (centres undefined),1,0,10,-1,-4
CCCC(=O)Nc1ccc2c(c1)nc(CN1CCN(C(=O)OCC)CC1)n2CC,11,-2,-34,1,9.8*
CN(c1ccc(OCC(=O)NC2CCC(O)CC2)cc1)S(=O)(=O)c1ccc(Cl)cc1 (centres undefined),10,-2,-1,15*,0
CCOc1ccccc1OCCC(=O)N1CCN(S(=O)(=O)c2ccccc2[N+](=O)[O-])CC1,2,-1,9,21*,-4
Cc1ccc(-c2nnn(CC(=O)N(CC3CCCO3)C(C(=O)NC3CCCC3)c3ccc(O)cc3)n2)o1 (centres undefined),3,-1,-27,0,9.4*
SMILES,OPRM1-OPRD1 inv,OPRM1-OPRD1 ag,HTR5A inv ctr,A1 inh,HTR5A ag ctr
CC(C)Cn1c(O)c(/C=C2\C=NN=C2c2ccccc2)sc1=S,-14,2,6,18*,3
O=C(CC(Cc1ccccc1)C(=O)O)Nc1ccccc1 (centres undefined),18,-4,-1,0,0
O=C(Cc1ccccc1F)Nc1ccc2c(c1)CCC2,-3,0,-26,-6,9.6*
Cc1cccn2c(=O)c(/C=C(\C#N)C(N)=O)c(N3CCN(Cc4ccc5c(c4)OCO5)CC3)nc12,5,-1,-40,0,11*
COc1ccc(/C=C/C(=O)OCC(=O)Nc2ccc(Cl)cn2)cc1,-27,5,15,2,-6
COc1cccc(-n2c(=S)sc3c(=O)n(-c4ccccc4OC)c(=S)[nH]c32)c1,-2,0,-25,-1,8.9*

# Compound activity from PubChem.
